SW480 rerep – induces DNA re-replication in SW480 colon adenocarcinoma cells | SW480 DNA re-replication, Hoechst DNA content imaging, 48 h | Potency, µM (highest dose often 46.1 µM), for inactives: at the top dose re-replication activation, usual class: activators | 340,000 compounds, 1.8% hits | AID 624297; note: potency is the fitted concentration of half-maximal effect; % of control where 0% means no effect; nearly all actives have a fitted effect of over 55% in size
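Quantitative HTS format with DMSO vehicle controls; 48 hr drug incubation at 37 C, then 40 min Hoechst staining and scanning imager measurement at 405 nm excitation.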
MCF10A rerep – DNA re-replication induction in MCF 10a cells; MCF 10A DNA re-replication, Hoechst nuclear intensity, 48 h; Potency, µM (titrated, usually from 46.1 µM), for the others: at the highest dose activity, positive = re-replication, hits mostly activators; 350,000 compounds, 2.9% hits; AID 624296; note: potency is the fitted concentration of half-maximal effect; % of control where 0% means no effect; nearly all actives have a fitted effect of over 50% in size
DT40 TDP1 no CPT – qHTS for Inhibitors of human tyrosyl-DNA phosphodiesterase 1 (TDP1): qHTS in cells in absence of CPT | DT40 Tdp1-/- hTDP1 cells, no CPT, ATP luminescence, 48 h | Potency, µM (titrated, usually from 46.2 µM), inactives show top-dose activity change, negative = growth inhibition, actives largely listed as inhibitors | 420,000 compounds, 15% hits; note: potency is the fitted concentration of half-maximal effect; % is set by controls: 0 for no effect and ±100 for the full control effect; nearly all actives have a fitted effect of over 55% in size
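Luminescent ATP content (CellTiter-Glo) served as the growth readout. Knockout chicken DT40 cells expressing human TDP1 were exposed to compounds without camptothecin for a minimum 48 hr at 37 °C.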
IL1B secr inh – blocks inflammasome-driven IL-1 beta release | activity change, % at 57.5 µM | 360,000 compounds, 4.7% hits | THP-1 LPS/ATP IL-1B secretion, AlphaLISA, 16 h; hits give low values; in the data active = activity change below about -50%; inconclusive = mostly about -30% to -49%; note: % is set by controls: 0 for no effect and ±100 for the full control effect
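Secreted IL-1B measured by AlphaLISA bead assay after 16 h compound exposure of THP-1 cells; compounds (final up to 57.5 uM) added 1 h before LPS (250 ng/mL) and ATP (1.25 mM) stimulation; lower signal means less secretion.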
TDP1 cell CPT – growth inhibition of DT40 Tdp1-/-;hTDP1 cells with camptothecin (screen for TDP1 inhibitors). 420,000 compounds, 12% hits. chicken DT40 Tdp1-/-;hTDP1 cells + 20 nM CPT, ATP luminescence, 48 h. Potency, µM (series often up to 46.2 µM), inactives show at the top dose activity change, negative = growth inhibition, most hits filed as inhibitors; note: potency is the fitted concentration of half-maximal effect; % is set by controls: 0 for no effect and ±100 for the full control effect; nearly all actives have a fitted effect of over 55% in size
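Chicken DT40 Tdp1-/- cells stably complemented with human TDP1 were seeded at 400 cells/well in medium containing 20 nM camptothecin, exposed to pin-transferred compounds, and grown at 37 °C for at least 48 hr. Viability was read as ATP luminescence.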
Chronic BCR inh – inhibitors of chronic active B-cell receptor signaling. AID 493014. ABC-DLBCL IkBa-CBG/CBR reporter, luminescence ratio, 4 h. 340,000 compounds, 0.05% hits. Potency, µM (doses to about 46.1 µM), without a hit: at the top dose activity change, negative = inhibition, actives largely listed as inhibitors; active = well fitted inhibition curve with a large enough effect in the signal ratio, with a control signal flat, not every such curve was filed as active; inconclusive = small, poorly fitted or top-dose-only effect, or effect the other way, or a change in a side signal; the % refers to the signal ratio;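 note: potency is the fitted concentration of half-maximal effect; plate controls were basal doxycycline-induced cells for no effect and cells given 10 µM MG132 for full effect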
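Compounds up to 46 uM were incubated four hours with TMD8 cells whose green CBG68 luciferase is fused to IkappaBalpha; red CBR luminescence normalised the signal, and concentration-effect curves were fitted to fusion, red and ratio data.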
* = called active by the depositor; i = inactive; ? = inconclusive; . = not tested or not shown; [ ] = another dose, or the depositor's remark. Hits are enriched below; roughly 19% of the tested compounds scored in any of these assays. Unless noted, calls come from the whole dose curve; as a rule, active = well fitted curve in the direction sought with a large enough effect; inconclusive = small, poorly fitted or top-dose-only effect, or another doubt; inactive = no such curve, though single readings can be large; an effect the other way counts as inactive or inconclusive.

SMILES	SW480 rerep	MCF10A rerep	DT40 TDP1 no CPT	IL1B secr inh	TDP1 cell CPT	Chronic BCR inh
CCOc1ccc(OCC(=O)Nc2cccc(S(=O)(=O)NC3=NCCC3)c2)cc1	?	?	?	37	-24%	.
O=[N+]([O-])C1C(c2ccccc2)=NOC1c1ccccc1O (configuration not stated)	-1%	5%	2%	16	2%	?
O=C(Nc1ccnn1C1CCN(C/C=C/c2ccccc2)CC1)c1cccc(F)c1	2%	4%	0%	-53*	?	0%
CCN(Cc1ccccc1)C(=O)c1cccc(S(=O)(=O)N2CCN(c3ccc(F)cc3)CC2)c1	1%	16%	16µM*	-26	18µM*	-5%
Cc1nn(-c2ccccc2)c(=O)c2ccccc12	-4%	-2%	-1%	31	-5%	-10%
Cc1cccc(N2CCN(S(=O)(=O)c3ccc4c(c3)CCCN4C(=O)C3CCC3)CC2C)c1 (configuration not stated)	-7%	18%	?	50	?	2%
CCOC(=O)N1CCN(C(=O)C[C@@H]2C[C@@]3(C(=O)OC)CC(C)(C)CC=C3N(Cc3ccccc3)C2=O)CC1	.	.	?	-3	?	.
CN(CC(=O)NCc1ccc2c(c1)OCO2)S(=O)(=O)c1ccc(F)cc1	-22%	-30%	-8%	-5	20%	8%
Cc1ccc(-n2nnnc2Sc2nc([N+](=O)[O-])nn2C)c(C)c1	?	1%	?	?	16µM*	.
COc1ccc(N(C(=O)Cc2cccs2)C2C=CS(=O)(=O)C2)cc1 (configuration not stated)	-1%	0%	0%	-4	-12%	2%
O=C(c1ccc2ncsc2c1)N1CCN(c2nc3ccccc3s2)CC1	-9%	-15%	15µM*	i	?	-2%
O=C(NCCCn1ccnc1)Nc1ccc2c(c1)OCO2	-4%	1%	3%	-1	14%	-2%
O=C(CCNC(=O)c1ccco1)Nc1ccc(Cl)cc1F	-5%	-1%	-2%	-4	-7%	8%
Cc1ccc2c(CC(=O)Nc3ccc(S(=O)(=O)N4CCCCC4)cc3)coc2c1C	.	.	15µM*	.	13µM*	.
COC(=O)Cc1ccc(OC2(C)CCN(Cc3ccc(-c4ccccn4)cc3)C2)cc1 (configuration not stated)	.	.	?	-7	?	.
CCOC(=O)C1=Nc2ccccc2C1=[N+]=[N-]	?	2.6µM*	7.3µM*	-71*	4.6µM*	?
CCN(CC)C(=O)CSc1nc2sc3c(c2c(=O)n1CCCOC)CCC3	2%	?	?	-55*	?	-2%
Cc1cccc(OCc2n(CC(=O)OC3CC(C)CCC3C(C)C)c3ccccc3[n+]2C)c1 (configuration not stated)	?	?	5.8µM*	-98*	5.2µM*	?
CCCNc1nc2c(c(=O)n(C)c(=O)n2C)n1Cc1cccc(C)c1	11%	5%	5.8µM*	14	7.3µM*	?
CC[C@@H](C)[C@@H]1CN([C@@H](CN2CCC[C@H]2CN2C(N)=NC[C@H]2C(C)C)C(C)C)C(=N)N1CCc1ccc(Cl)c(Cl)c1	-1%	-2%	16µM*	-78*	?	4%
O=C(NS(=O)(=O)c1ccc2ccc(S(=O)(=O)NCCSc3ccccc3)cc2c1)c1cccc2ccccc12	.	.	3%	11	-6%	.
CC(=O)N(c1ccc2oc(=O)sc2c1)S(=O)(=O)c1ccccc1	-2%	?	10µM*	-19	?	?
CCOc1ccccc1N(CC(=O)NC1CCCC1)S(=O)(=O)c1ccc(C)cc1	2%	-2%	21µM*	0	?	17%
Cc1c(C)n2c(SCC(=O)NCc3ccc4c(c3)OCO4)nnc2[nH]c1=O	1%	0%	17%	-3	11%	6%

Screens (PubChem)
